# DT40 TDP1 no CPT = qHTS for Inhibitors of human tyrosyl-DNA phosphodiesterase 1 (TDP1): qHTS in cells in absence of CPT; Potency, µM (top dose mostly 46.2 µM), hits mostly inhibitors; DT40 Tdp1-/- hTDP1 cells, no CPT, ATP luminescence, 48 h; actives 15% (n = 420,000); note: nearly all actives have a fitted effect of over 55% in size
#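 Stably hTDP1-transfected Tdp1-null chicken DT40 cells were treated with library compounds minus camptothecin and grown for at least 48 hr at 37 °C, after which cellular ATP was quantified by luminescence.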
# ELG1 repair inh = ELG1-dependent DNA repair inhibition. HEK293T ELG1-luciferase reporter, luminescence, 16 h; DNA damage induced by 5-fluorouridine. Potency, µM (titrated, usually from 46.1 µM), most hits filed as inhibitors. actives 2.3% (n = 330,000). AID 504467; note: nearly all actives have a fitted effect of over 55% in size
#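 Cells (2,000 per well) received 5-fluorouridine plus test compound or DMSO and were incubated 16 hr at 37 °C, 5% CO2. Luciferase activity was read by luminescence 30 min after ONE-Glo addition; signal suppression marked inhibition of damage-induced ELG1 function.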
# DT40 TDP1 CPT = growth inhibition of DT40 Tdp1-/-;hTDP1 cells with camptothecin (screen for TDP1 inhibitors). chicken DT40 Tdp1-/-;hTDP1 cells + 20 nM CPT, ATP luminescence, 48 h. Potency, µM (highest dose often 46.2 µM), actives largely listed as inhibitors. actives 12% (n = 420,000); note: nearly all actives have a fitted effect of over 55% in size
#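 Cell growth measured by CellTiter-Glo luminescence after a minimum 48 h, 37 C compound exposure with 20 nM CPT in Tdp1-knockout DT40 cells stably expressing hTDP1, seeded 400/well; qHTS titration format.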
# HT1080 IDH1KD tx = HT-1080 IDH1 knockdown cell toxicity (counter line); Potency, µM (highest dose often 46.1 µM), hits mostly cytotoxic; actives 2% (n = 360,000); AID 686971; HT-1080 IDH1 knockdown viability, ATP luminescence, 48 h
#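 After a 2 h attachment period, IDH1KD HT-1080 cells took pin-transferred compound for 48 h at 37 °C; ATP-based luminescence after 10 min room-temperature reagent incubation reported viability.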
# IL1B secr inh = inhibitors of inflammasome signaling (IL-1 beta secretion); THP-1 LPS/ATP IL-1B secretion, AlphaLISA, 16 h; stronger effect = lower value; activity change, % at 57.5 µM; AID 743279; actives 4.7% (n = 360,000); in the data active = activity change below about -50%; inconclusive = mostly about -30% to -49%
#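 THP-1 cells pretreated 1 hr with compounds (up to 57.5 uM final), then stimulated with LPS (250 ng/mL final) plus ATP (1.25 mM final); secreted IL-1B measured by AlphaLISA after 16 hr, decreased signal indicating inhibition.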
# HT1080NT lethal = kills 2HG-producing HT-1080-NT fibrosarcoma cells; HT-1080-NT fibrosarcoma viability, CellTiter-Glo ATP luminescence, 48 h; Potency, µM (titrated, usually from 46.1 µM), hits mostly cytotoxic; actives 1.6% (n = 360,000);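 note: NT is the 2HG producing partner of a matched IDH1 knockdown line; nearly all actives have a fitted effect of over 55% in size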
#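 HT-1080-NT; 750 cells/well; 5% FBS RPMI; 48 h compound, 37 degrees C; CellTiter-Glo luminescence; curve fitting and curve-class assignment.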
# Hits are given with their value; . = inactive; ? = inconclusive; / = no result given; [ ] = remark or other dose. Rows were chosen to be rich in hits. Some 19% of all compounds tested hit in one or more screens of this group. Unless noted, calls come from the whole dose curve; as a rule, active = well fitted curve in the direction sought with a large enough effect; inconclusive = small, poorly fitted or top-dose-only effect, or another doubt; inactive = no such curve, though single readings can be large; an effect the other way counts as inactive or inconclusive.
SMILES,DT40 TDP1 no CPT,ELG1 repair inh,DT40 TDP1 CPT,HT1080 IDH1KD tx,IL1B secr inh,HT1080NT lethal
Cc1cccc(NC(=O)C2CCCN2C(=O)OCc2ccccc2)c1 (configuration not stated),0.058µM,.,.,.,.,.
O=C(NC1(C(F)(F)F)N=C2SCCN2C1=O)c1ccccc1F (configuration not stated),.,.,.,.,.,.
O=C(CSc1ccc(F)cc1)Nc1ccc(Br)cc1,18µM,?,.,.,.,.
Cc1nnc(SCC(=O)c2cc(C)n(-c3ccc4c(c3)OCO4)c2C)s1,23.1µM,?,25.9µM,.,-77.3,.
O=S1(=O)C=CC(Nc2cccc(Cl)c2)C1 (configuration not stated),.,.,.,?,-89.4,10µM
C[C@@H]1CC=C[C@H]2[C@H]1C(=O)N(Cc1ccccc1)[C@H]2c1ccc(-c2ccoc2)cc1F,?,.,?,.,.,?
CSc1ccc(CCNC(=O)c2ccc3c(Cl)c4c(nc3c2)CCCC4)cc1,23µM,/,?,/,/,/
O=C(CCC(=O)OCc1ccc([N+](=O)[O-])cc1Cl)Nc1ccccc1,.,.,.,.,.,.
OC(c1ccccc1)(C1CCCCC1)C(CN1CCOCC1)c1ccccc1 (configuration not stated),23µM,.,18µM,?,.,?
COC(=O)C1=C(C)N(Cc2ccccc2)C(=NCC2CC2)N[C@H]1c1ccccc1,23.1µM,.,20.6µM,.,.,.
CC1(C)Cc2c(cnn2-c2ccc(F)cc2)C(NC(=O)CCCN2CCCCC2=O)C1 (configuration not stated),.,.,.,.,.,.
N#CCCn1c(=O)c(-c2cccs2)nc2cnc(N3CCOCC3)nc21,.,/,.,/,/,/
CCCCCCCCCCCCN1C/C(=C\C(=O)OCC)c2cc(C(F)(F)F)ccc2S1(=O)=O,?,.,?,.,.,.
CC(=O)N1CCN(CC(=O)Nc2cc(S(=O)(=O)N3CCCCC3)ccc2C)CC1,.,?,.,.,.,.
CCN(CC)C(=O)C1=C(C)N(CCCN2CCCC2=O)C(=O)C(CC(=O)NC2CCCCC2)C1 (configuration not stated),.,/,.,.,.,.
C=CCn1c(SCC(=O)c2cc(C)n(C(C)COC)c2C)nc2sc(C)c(C)c2c1=O (configuration not stated),18µM,?,?,?,.,.
COC(=O)c1ccc(NC(=O)CCN2C(=O)C3C4CCC(C4)C3C2=O)cc1 (configuration not stated),.,.,.,.,.,.
COc1ccc(/C=C2\SC(N)=NC2=O)cc1,?,.,?,.,.,.
CC(CN1c2ccccc2Sc2ccccc21)N(C)C (configuration not stated),?,.,?,.,?,.
COCCNS(=O)(=O)c1cc(OC)c(C)cc1C,.,.,.,.,.,.
CC1CCCC(C)N1CC(O)COC1CCC(C(C)(C)C)CC1 (configuration not stated),21µM,?,23µM,.,.,.
CCn1c2ccccc2c2cc(NC(=O)c3cc(OC)c(OC)c(OC)c3)ccc21,1.3µM,.,1.3µM,1.5µM,.,0.82µM
COc1ccc2c(c1)c(/C=C/c1cc[n+](C)cc1)cn2C,4.6µM,?,4.6µM,.,.,.
CCCCNC(=O)C[C@@H]1C[C@@]2(C(=O)OC)CCCCC=C2N(CCC2=CCCCC2)C1=O,18µM,/,?,.,?,.
Cc1ccc(Cn2cc(CN3CC(N4CCCC4)CS3(=O)=O)nn2)cc1 (configuration not stated),.,/,.,?,.,.
COc1ccc([C@@H]2[C@@H]3C(=O)N(C(C)(C)C)C(=O)[C@@H]3[C@]3(C)C(=O)N(c4ccc(C(F)(F)F)cc4)C(=O)N23)cc1,16µM,.,?,.,.,.
Cc1nc(Nc2nc3c(c(=O)[nH]2)CCC3)nc2ccccc12,4.1µM,/,5.8µM,?,-77,?
Clc1ccccc1-c1nnc(COc2ccccc2)o1,.,/,.,/,/,/
Cc1ccc(N=Cc2nc(-c3ccco3)oc2O)cc1,?,?,.,.[9.24 µM],/,.
